# D2 PAM-1 = D2 dopamine receptor (human) potentiation; potentiation, % at 10 µM; P14416; HEK293 T-REx D2, calcium flux, EC20 dopamine potentiation; 340,000 tested, 0.34% active;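 active means potentiation over 3 SD above the plate norm, cut at about 30% in these data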; further: 0% is about no effect
# Target sequence (P14416 whole entry, looked up): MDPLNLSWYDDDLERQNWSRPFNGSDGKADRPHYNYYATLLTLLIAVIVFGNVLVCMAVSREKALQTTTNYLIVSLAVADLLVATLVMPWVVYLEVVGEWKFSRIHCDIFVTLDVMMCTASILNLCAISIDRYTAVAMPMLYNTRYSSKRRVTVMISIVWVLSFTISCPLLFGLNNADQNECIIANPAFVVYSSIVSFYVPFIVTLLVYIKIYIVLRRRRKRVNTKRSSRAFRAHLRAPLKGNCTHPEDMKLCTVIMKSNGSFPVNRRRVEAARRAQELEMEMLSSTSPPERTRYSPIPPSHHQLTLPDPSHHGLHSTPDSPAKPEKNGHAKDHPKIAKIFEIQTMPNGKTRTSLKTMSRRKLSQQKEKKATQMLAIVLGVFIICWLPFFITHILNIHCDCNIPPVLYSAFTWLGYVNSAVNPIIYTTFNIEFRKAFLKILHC
#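 Potentiation of an EC20 dopamine calcium response is measured in a force-coupled, tetracycline-inducible Hek293 Trex D2 line. Compound-only kinetic reads over 180 s flag agonists before dopamine addition.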
# D2 PAM-2 = potentiates the human D2 dopamine receptor allosterically | potentiation, % (concentration not given with the values) | P14416 | DiscoveRx D2 beta-arrestin cells, luminescence, 90 min; 100% = 57 uM dopamine signal | 360,000 tested, 0.23% active | AID 624464; in the data active means potentiation above about 50%; inconclusive means mostly about 30% to 49%
#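 D2 cells co-treated with compound plus 50 nM dopamine (EC20) for 90 min at 37 deg C to detect potentiation. Beta-arrestin recruitment was read as enzyme-fragment luminescence after 1 h at ambient temperature. Full response was set by 57 uM dopamine.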
# D2 antag = D2 dopamine receptor (human) antagonism | AID 485344 | inhibition, % at 10 µM | 340,000 tested, 2% active | P14416 | HEK293 TREx D2 cells, calcium flux, dopamine EC80; in the data active means inhibition above about 30%; inactive means below that, where a call was filed; further: 0% is about no effect
#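 Compounds are added to dye-loaded, induced HEK293 T-REx cells coupled to calcium release via D2; after a 3 min kinetic read an EC80 dopamine stimulus is given and fluorescence is recorded for 3 more min.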
# D2 ag-1 = activates the human D2 dopamine receptor; P14416; DiscoveRx PathHunter D2 beta-arrestin, luminescence, 90 min; 100% = 57 uM dopamine signal; activation, % (test concentration not listed); 360,000 tested, 0.084% active; in the data active means activation above about 40%; inconclusive means between about 15% and that limit
#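 Agonist mode: compounds alone added to overnight-plated D2 PathHunter cells for 90 min at 37 C, with 57 uM final dopamine (EC100) defining full response. Beta-arrestin recruitment detected by chemiluminescent reagent, read after 1 h at ambient temperature.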
# D2 ag-2 = D2 dopamine receptor (human) agonism | P14416 | HEK293 T-REx D2 cells, calcium flux agonist mode | activation, % at 2 µM | 340,000 tested, 0.53% active | AID 485358;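 active means activation over 3 SD above normal in the single-dose calcium agonist read, cut at about 30% in these data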; further: 0% is about no effect
#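 Calcium-flux readout, 1 cycle/sec over 180 s following compound pin transfer, in inducible HEK293 Trex D2 cells (force-coupled); dopamine controls included. Positive calcium responses during this window marked compounds as potential agonists.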
# D3 ag = confirmation of human D3 dopamine receptor agonists, beta-arrestin; Potency, µM (doses to about 76.9 µM), inactives show top-dose activation, hits mostly activators; 2,300 tested, 4% active; AID 720506; DiscoveRx D3 beta-arrestin cells, luminescence, 90 min; shares compounds with D2 ag-2;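 further: potency means the concentration at half of the fitted maximal effect; 100% = dopamine control response; nearly all actives have a fitted effect of over 70% in size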
# D2 ag-3 = D2 receptor agonism, beta-arrestin counterscreen | shares compounds with D2 ag-2 | DiscoveRx PathHunter D2 beta-arrestin, luminescence, 90 min; response scale: percent relative to full dopamine signal | Potency, µM (titrated, usually from 76.9 µM), for inactives: at the top dose activation, most hits filed as activators | 2,300 tested, 5.9% active | AID 720507; further: potency means the concentration at half of the fitted maximal effect; % of control where 0% means no effect; nearly all actives have a fitted effect of over 70% in size
# Numbers without * were called inactive; ? = inconclusive; · = not tested or not shown. Shown are actives, neighbours in structure and some others; about 2.4% of the full set was active somewhere. Unless noted, the call rests on the fitted dose curve; in most records, active means well fitted activation curve with a large enough effect; inconclusive means small, poorly fitted or top-dose-only effect; inactive means flat fitted curve, though single readings scatter.
SMILES,D2 PAM-1,D2 PAM-2,D2 antag,D2 ag-1,D2 ag-2,D3 ag,D2 ag-3
Cc1ccc2c(c1)[nH]c1c(N3CCN(Cc4ccccc4)CC3)ncnc12,16,-32,-28,2,1,·,·
CCOC(=O)c1cc(C(=O)c2ccccc2O)cn2c(=O)c3c(C)c(C)sc3nc12,7,·,-9,·,1,·,·
CCC1C(=O)N=C(SCC(=O)Nc2cccc3ccccc23)NC1=O (stereo not given),-9,4,6,-1,0,·,·
Cc1ccc(C2(C)NC(=O)N(CC(=O)Nc3nc(-c4ccccn4)cs3)C2=O)cc1 (stereo not given),5,26,-7,3,2,·,·
COc1ccc(CCC(=O)OCC(=O)N2CCN(S(=O)(=O)c3ccc(C)cc3C)CC2)cc1,6,-35,16,-7,0,2%,-1%
CCCn1c2ccccc2c2cnn(CC(=O)OC)c(=O)c21,3,-12,-9,-3,41*,1%,-1%
Cc1ccccc1Cn1nnc2c(=O)[nH]c(C3CCN(C(=O)c4ccccc4)CC3)nc21,1,·,·,·,0,·,·
O=C(CCN1CCN(c2ccccc2)CC1)Nc1ccc(OCc2ccccc2)cc1,-19,-10,65*,11,53*,?,?
COc1ccc(C(=O)N(Cc2ccco2)Cc2ccccc2F)cc1Cl,6,·,·,·,1,·,·
CC(=O)N(Cc1c(C#N)c2ccccc2n1C)c1ccccc1,0,0,-13,-4,1,·,·
Cn1c(CCN2CCN(c3ccccn3)CC2)nc2cc(NC(=O)COc3ccc(Cl)cc3)ccc21,2,-20,37*,11,-1,26%,?
NC(=O)C1CCN(Cc2ccc(OCc3ccccc3)cc2)CC1,12,-6,-5,-6,1,·,·
Cc1ccsc1C(=O)NNC(=O)c1ccncc1,-2,-26,6,-2,0,0%,-4%
CCOC(=O)c1ccc(NC(=O)C2=C(C)Nc3nc(SCc4ccc(Cl)cc4)nn3C2c2ccc(C)cc2)cc1 (stereo not given),11,·,·,·,-1,·,·
N=C(N)SCCN,-1,-3,-4,-2,-1,·,·
O=C(Nc1nc2ccc(S(=O)(=O)N3CCCC3)cc2s1)c1cccs1,6,-28,-21,-2,0,·,·
Cc1cc(C)cc(OC(=O)N2CCOCC2)c1,9,11,38*,-3,0,·,·
C=CC[C@@H]1Cc2c(Br)ccc(Br)c2[C@@H](CC=C)N1,3,12,-5,?,6,·,·
CCOC(=O)c1sc2nc(CSc3ccccc3)nc(N3CCC(C(N)=O)CC3)c2c1C,12,-2,-7,2,0,·,·
COc1ccc2cc(S(=O)(=O)c3ccccc3F)c(=O)oc2c1,2,·,·,·,0,·,·
Cc1nc2c(-c3ccccc3)c(C)nn2c(C)c1CCC(=O)NCc1cccc(Cl)c1,2,·,·,·,1,·,·
O=C(O)c1n[nH]c2c1CCCCC2,3,17,21,1,1,·,·
Cc1cc(C)c(NC(=O)CN2CCN(c3ccccn3)CC2)c(C)c1,-4,-4,21,8,21,4%,9%
O=C(C[n+]1cc(-c2ccccc2)n2c1CCC2)N1c2ccccc2Sc2ccccc21,-29,-24,37*,0,64*,1%,12%
CN(Cc1ccccc1)C(=O)c1ccc(S(=O)(=O)N(C)c2ccccc2)cc1,·,-2,·,3,·,·,·
SMILES,D2 PAM-1,D2 PAM-2,D2 antag,D2 ag-1,D2 ag-2,D3 ag,D2 ag-3
Nc1nonc1-n1nnc(C(=O)N/N=C/c2ccc(Br)cc2)c1-c1ccc2c(c1)OCO2,18,3,41*,-5,12,4%,7%
CCN(CC)S(=O)(=O)c1ccc(C)c(NC(=O)CSc2ncc(C(F)(F)F)cc2Cl)c1,-3,-13,-3,-6,0,·,·
CCN(CC)CCCn1c(=S)[nH]c2ncccc2c1=O,-16,8,48*,4,50*,-6%,6%
Cc1cc(C)nc(/N=C(\N)Nc2cccc(OCc3ccccc3)c2)n1,-32,-28,63*,-2,77*,-13%,20%
O=C(CNC(=O)c1ccccc1)N/N=C/c1cn[nH]c1-c1ccccc1,-2,-6,9,1,9,·,·
O=C1CC(c2ccc3c(c2)OCO3)c2cc3c(cc2N1)OCO3 (stereo not given),2,-7,-22,1,1,·,·
Cc1cc(N/N=C/c2ccccc2[N+](=O)[O-])nc(-n2nc(C)cc2C)n1,-15,0,-10,-6,34*,-6%,-3%
Cc1ccc2nc(-c3ccc(O)cc3)oc2c1,3,-3,9,0,0,·,·
CC(=O)CC(C)(C)NC(C)=S,-16,-7,-8,-2,34*,-16%,-4%
COc1ccccc1C=Cc1ccnc2ccccc12,·,-12,·,0,·,·,·
CSc1nc2ccc(NC(=O)c3ccc(F)c(F)c3)cc2s1,-5,-5,-11,-2,2,·,·
Cc1cccc(OCC(=O)Nc2ccc3c(c2)nc(CCN2CCN(c4ccccn4)CC2)n3C)c1,-5,-20,31*,10,0,28µM*,?
CC(=O)N1CCN(C(c2ccccc2)c2ccccc2)CC1,·,-6,·,-3,·,·,·
CCOC(=O)c1c(-c2ccc(Br)cc2)csc1NC(=O)c1ccc(C(C)(C)C)cc1,2,·,·,·,1,·,·
O=C(O)c1ccccc1-c1ccc(/C=c2\sc3nc4cc(Br)cnc4n3c2=O)o1,-5,-7,-5,-2,0,·,·
Cc1coc2c(C)c3oc(=O)c(CCC(=O)N[C@H](C(=O)O)C(C)C)c(C)c3cc12,·,-7,·,-2,·,·,·
O=C(Nc1ccccc1C(=O)O)c1cccc(NC(=O)c2ccco2)c1,·,22,·,9,·,·,·
CCC(=O)Oc1ccc(C(=O)Nc2ccc3c(c2)OCO3)cc1,2,-6,17,6,-1,2%,1%
